From PubChem BioAssay
Spn MK inh – inhibitors of Streptococcus pneumoniae mevalonate kinase; hit rate 0.48% among 65,000; purified MK, PK/LDH-coupled NADH absorbance 340 nm; inhibition, % at 10 µM;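 active means ranked among the strongest by inhibition in the single 10 µM screen, a fixed top-ranked set picked for dose follow-up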
DPM-DC inhibit – S. pneumoniae DPM-DC inhibition. purified DPM-DC, PK/LDH coupled NADH fluorescence. calls only at 10 µM. hit rate 0.49% among 65,000;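 active means the 320 compounds with the highest percent inhibition in the single-dose primary screen, excluding strongly autofluorescent ones, cut at about 32% in these data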;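 further: kinetic rate of NADH fluorescence loss reporting ADP formed by the decarboxylase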
NADH coupling – inhibitors of enzymes used to reach an NAD/NADH endpoint; coupled PK/LDH NADH assays, four targets; IC50, µM (doses to about 10 µM), without a hit: at the highest dose inhibition; hit rate 0.02% among 65,000; AID 774;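 active means single-dose screening hits from any of four coupled enzyme assays that gave an IC50 when retested across doses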;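 further: the DPM-DC format reads NADH fluorescence rather than 340 nm absorbance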
Spn PMK inh – S. pneumoniae PMK inhibition; purified PMK, PK/LDH-coupled NADH absorbance 340 nm; inhibition, % at 10 µM; hit rate 0.49% among 65,000; AID 539;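 active means top-ranked compounds by inhibition in the single 10 µM screen, taking a fixed number of the strongest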;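 further: 0% = full reaction with DMSO carrier and 100% = background rate without enzyme reaction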
Fluor 339 460 – intrinsic fluorescence of library compounds, ex339/em460 – biochemical, MLSMR library, data from DPM-DC assay, artefact control, profiling panel | compound autofluorescence, ex339/em460 nm, NADH buffer; hits give high values; 1 = no-compound wells, NADH background | fluorescence fold increase at 10 µM | hit rate 5.5% among 65,000 | AID 709;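 active means at 10 µM, mean starting fluorescence two-fold or more over control wells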;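 further: signal is the first read of a kinetic run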
Abs 340nm – absorbance at 340 nm; compound absorbance at 340 nm, fold over control; 65,000 tested, under 10 active; fold change at 10 µM;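 active means at 10 µM dose, initial 340 nm absorbance at least 2 fold that of control wells; inactive means change under 2 fold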;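 further: initial absorbance extrapolated from kinetic A340 decline of NADH oxidation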
* marks the source's active call; other numbers are inactive results; i = inactive; x = no result given; + = active, no number. Only some compounds are listed: those with a hit (about 6.8% of all), similar ones and a draw of the others.

SMILES	Spn MK inh	DPM-DC inhibit	NADH coupling	Spn PMK inh	Fluor 339 460	Abs 340nm
Cc1ccccc1-n1c(C)nnc1SCC(=O)N1CC(=O)Nc2ccccc21	0	i	6%	18	1	1
c1ccc(-n2ncc3c(N4CCN(c5ccccn5)CC4)nc(N4CCCCCC4)nc32)cc1	6	i	5%	9	1.2	1.1
CNC(=O)Cn1ncc2c(C)n(Cc3ccc(C)cc3)c(C)c2c1=O	0	i	11%	34*	1.1	1
CC(=O)Nc1cccc(-c2nc3ccc(NC(C)=O)cc3[nH]2)c1	4	x	5%	6	4.9*	1
NC(=O)c1ccc(-c2ncc(-c3ccccc3)o2)cc1	3	x	11%	18	2.1*	1.2
CC(C)[C@H](NC(=O)OC(C)(C)C)c1nnc(SCC(=O)Nc2ccc(Br)cc2)o1	6	i	3%	0	1	1
O=C1c2ccccc2N2C(=O)c3ccccc3C2N1Cc1ccco1 (stereo not drawn)	6	i	3%	0	1.1	1
COc1cc2cc3c(N)c(C(=O)NCc4ccco4)sc3nc2cc1OC	9	i	13%	20	1.2	1.1
O=c1oc(-c2cccs2)nc2sc3c(c12)CCCCC3	2	x	5%	8	2.1*	1
CCOc1ccccc1C1C(C(N)=O)=C(C)Nc2nc(CCCO)nn21 (stereo not drawn)	6	i	3%	4	1.1	1
COc1cc2[nH]c(=O)n(CCC(=O)NC3CCCC3)c(=O)c2cc1OC	0	i	5%	14	2*	1.1
c1ccc(-n2nnnc2SCc2cn3cccnc3n2)cc1	0	x	7%	13	5*	1
C=CCNS(=O)(=O)c1ccc(OCC(=O)OC)cc1	5	i	7%	7	1.1	1.1
COC(=O)c1sccc1NC(=O)c1ccoc1C	9	i	3%	0	1.1	1
Cc1ccc(-n2c(=O)[nH]c3c(C(N)=O)nc(-c4ccc(C)o4)nc32)cc1	3	i	8%	15	2.4*	1
Cc1cccc(C2CC(c3ccc(Br)cc3)Nc3nc(N)nn32)c1 (stereo not drawn)	12	i	2%	1	1.1	0.99
COC(=O)c1cc(NS(=O)(=O)c2ccc(OC)c(OC)c2)ccc1Cl	9	i	6%	10	1.1	1
COc1cccc2c(=O)c3c(cnn3C)n(C)c12	0	x	1%	0	2.5*	1
c1ccc2[nH]c(SN3CCOCC3)nc2c1	54*	i	26%	13	1.1	0.98
COc1ccc(-c2ccc(-c3noc(C(C)C)n3)c(OC)n2)cc1	7	x	4%	0	4*	1.1
Cc1oc(C(=O)O)cc1COc1cccc2cccnc12	8	i	3%	0	1.2	1.1
Cc1sc2nc3n(c(=O)c2c1C)CCCS3	2	i	2%	2	1.1	1.1
Cc1cc(C)n(-c2nc(NCCCO)c3c4c(sc3n2)CCCC4)n1	0	i	8%	7	2.6*	1.1
CCOC(=O)C1=CN(C)C=C(C(=O)OCC)C1c1ccsc1	2	x	3%	4	4.8*	1
COc1ccc(OC)c(-c2nc(C(N)=O)c3[nH]c(=O)n(-c4ccc(F)cc4)c3n2)c1	0	i	2%	6	1.1	1.1
SMILES	Spn MK inh	DPM-DC inhibit	NADH coupling	Spn PMK inh	Fluor 339 460	Abs 340nm
CN(C)CCNC(=O)c1coc(=O)c(Br)c1	9	x	10%	10	3.7*	1.1
Cc1n[nH]c(C)c1N1C(=O)c2cccc3c(N4CCCCCC4)ccc(c23)C1=O	5	i	12%	32*	1.1	1
CCn1cc(S(=O)(=O)CC(=O)N2CCc3ccccc32)c2ccccc21	6	i	2%	1	1.1	1.1
CN1CCN(C(=O)c2cc3c(ccc4ccccc43)oc2=O)CC1	15	x	9%	3	3.9*	1
Nc1nc(SCC(=O)N2CCCc3ccccc32)n(-c2ccccc2)n1	1	i	1%	1	1.1	1.1
CS(=O)(=O)n1nc(C(=O)N2CCOCC2)nc1N	6	i	7%	16	1.1	1
CCOc1ccccc1NC(=O)Cn1c(C)cc(COC)c(C#N)c1=O	9	i	8%	13	1.3	1.1
COc1ccc(-c2nn3c(-c4ccccn4)nnc3s2)cc1OC	7	+	15%	5	1.4	1.1
COC(=O)c1ccccc1S(=O)(=O)N(Cc1cc2ccc(OC)cc2[nH]c1=O)CC1CCCO1 (stereo not drawn)	0	i	10%	25*	1.2	1.1
COc1ccc(C(=O)N2CCN(C(=O)CC(C)C)CC2)cc1OC	5	i	4%	6	1.1	1
CCCCSc1nc(N)c(C#N)c(-c2cccs2)c1C#N	5	i	2%	0	1.2	1.1
Cn1c(=O)c2nc(NCc3ccccc3)cnc2n(C)c1=O	5	i	13%	14	3.9*	0.99
COc1nc(-c2ccc(C)cc2)ccc1-c1noc(-c2ccco2)n1	0	i	9%	10	2.4*	1.1
CCCCCn1c(N)c(C#N)c2nc3ccccc3nc21	3	x	7%	10	5*	1.1
CC(SC1CCCC1)C(=O)NC(C)(C#N)C(C)C (stereo not drawn)	0	i	6%	18	1	1
CCOC(=O)c1cnc2nc[nH]n2c1=O	5	i	7%	12	1.1	1
COC(=O)c1c(NC(=O)c2c(C)noc2C)sc2c1CCCCCC2	4	x	4%	4	3.4*	1.1
Cc1cccc(N(CC(=O)NC2CCCCC2)C(=O)c2c(C)noc2C)c1	2	i	1%	0	1.1	1
CCOCCCn1c(=N)c(C(=O)NCCN2CCOCC2)cc2c(=O)n3cccc(C)c3nc21	5	x	12%	18	5.2*	1
Cc1nnc2sc(-c3ccc(-c4ccc(Cl)c(C(F)(F)F)c4)o3)nn12	12	x	11%	10	3.7*	1.1
Cc1oc2c(CN(C)C)c(O)ccc2c(=O)c1-c1ccc2ccccc2n1	4	i	1%	0	1.1	1.2
COc1ccc(OC)c(-n2c(SCC(=O)NCc3ccco3)nnc2-c2c[nH]c3ccccc23)c1	10	i	6%	9	1.1	1.1
